Screening data from PubChem BioAssay.
CYP2C19 activ = activators of human cytochrome P450 2C19; activation factor at 5 µM; P33261; recombinant CYP2C19, luciferin-H EGE luminescence; active compounds read high; 0 = fully inhibited enzyme, 1 = untreated enzyme; 96,000 tested, under 10 active; AID 1025;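 active means activation factor of at least 2 at 5 µM in the primary screen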
CYP2C9 inh = blocks human cytochrome P450 2C9; inhibition, % at 5 µM; CYP2C9 Supersomes, luciferin-H conversion, luminescence; AID 777; 20% of 96,000 active; P11712;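 active means blocking of liver enzyme CYP2C9 beyond about 50% at 5 µM, limit read from the data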
Cav32 inh = human Cav3.2 channel inhibition, primary screen; O95180; Cav3.2-expressing cells, Fluo-4 calcium fluorescence FDSS; active compounds read low; B-score at 10 µM; 4% of 100,000 active; AID 449739;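 active means single-dose well whose peak fluorescence ratio is a statistical outlier from its plate by either plate-standardised score or position-corrected B-score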
PTK2B oligo ant = Pyk2 (human) oligomerization antagonism; Q293 cells, Pyk2 FERM NanoBiT luminescence; active compounds read low; z-score (the deposit names both 25 µM and 10 µM); 0.83% of 99,000 active; AID 1347419;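 active means Z-score of -3 or lower, scaled per plate to the spread of control and sample wells; inactive means z-score above -3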;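 further: negative z-score means lost luminescence so less FERM oligomerization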
Target sequence (Q14289 whole entry, looked up): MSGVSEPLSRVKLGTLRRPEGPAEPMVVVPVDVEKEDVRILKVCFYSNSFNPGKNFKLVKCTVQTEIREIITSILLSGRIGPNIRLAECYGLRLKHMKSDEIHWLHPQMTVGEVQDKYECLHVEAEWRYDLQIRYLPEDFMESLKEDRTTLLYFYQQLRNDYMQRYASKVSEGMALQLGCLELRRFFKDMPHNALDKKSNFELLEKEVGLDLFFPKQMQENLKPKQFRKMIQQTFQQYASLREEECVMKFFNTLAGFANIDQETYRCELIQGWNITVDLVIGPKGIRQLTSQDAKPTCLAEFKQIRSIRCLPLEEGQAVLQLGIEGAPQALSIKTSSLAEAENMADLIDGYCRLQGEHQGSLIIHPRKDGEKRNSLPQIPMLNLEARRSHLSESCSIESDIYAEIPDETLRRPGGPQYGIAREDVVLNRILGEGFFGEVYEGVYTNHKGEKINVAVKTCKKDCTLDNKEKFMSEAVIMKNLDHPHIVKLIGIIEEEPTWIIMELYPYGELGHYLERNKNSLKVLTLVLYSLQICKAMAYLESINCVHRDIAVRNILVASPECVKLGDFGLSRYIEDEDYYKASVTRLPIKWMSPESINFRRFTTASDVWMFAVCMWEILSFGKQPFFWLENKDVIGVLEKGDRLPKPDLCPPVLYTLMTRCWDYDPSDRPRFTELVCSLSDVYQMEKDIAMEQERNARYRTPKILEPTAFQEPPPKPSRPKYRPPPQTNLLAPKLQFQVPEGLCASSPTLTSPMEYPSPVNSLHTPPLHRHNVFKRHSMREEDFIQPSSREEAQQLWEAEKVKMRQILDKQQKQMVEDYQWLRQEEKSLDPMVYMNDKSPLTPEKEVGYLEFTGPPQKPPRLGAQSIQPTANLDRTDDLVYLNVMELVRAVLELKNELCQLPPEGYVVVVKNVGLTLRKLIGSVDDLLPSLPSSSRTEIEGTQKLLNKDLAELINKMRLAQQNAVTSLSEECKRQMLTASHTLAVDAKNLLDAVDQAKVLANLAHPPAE
CYP2C19 inh = human CYP2C19 inhibition; inhibition, % at 5 µM; 21% of 96,000 active; CYP2C19 Supersomes, luciferin-H EGE luminescence, 30 min;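 active means CYP2C19 inhibition above a set limit at 5 µM in the primary screen, cut at about 50% in these data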
CYP2C9 activ = CYP2C9 (human) activation; activation factor at 5 µM; P11712; recombinant CYP2C9, luciferin-H conversion, luminescence; active compounds read high; factor 1 = untreated enzyme, 0 = blocked; 1.4% of 96,000 active;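 active means activation factor of 2 or more for CYP2C9 at a 5 µM dose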
Hits are given with their value; . = inactive; / = no result given. Shown are actives, neighbours in structure and some others; about 27% of the full set was active somewhere.

SMILES	CYP2C19 activ	CYP2C9 inh	Cav32 inh	PTK2B oligo ant	CYP2C19 inh	CYP2C9 activ
CC(Oc1ccc(C(C)(C)C)cc1)c1ccnc2nc(/N=C/N(C)C)nn12 (centres undefined)	.	.	.	.	.	.
Cc1cc(=O)c(C(=O)O)cn1Nc1ccc(Cl)cc1	.	.	.	.	.	.
Cc1cccc(NC(=O)CSc2nnc(-c3cnccn3)n2Cc2ccco2)c1	.	.	/	.	.	.
CCCCCCn1c(C)nc2c(c1=O)c1nc3ccccc3nc1n2/N=C/c1ccco1	.	74.5	-5.09	.	.	.
COC(C(=O)Nc1ccc(S(=O)(=O)N2CCCCC2)cc1)c1ccccc1 (centres undefined)	.	80	/	.	.	.
C=CCc1ccccc1OCC(O)CN(CC)CC (centres undefined)	.	.	.	.	.	.
CC(C)(C)c1[nH]nc2c1C(c1cccnc1)C(C#N)=C(N)O2 (centres undefined)	.	.	.	.	.	.
N#Cc1ccc(OCC(=O)NCCc2ccccn2)cc1	.	.	.	.	.	.
CCNc1nc(NCC)nc(OCCNS(=O)(=O)c2cc(C)ccc2C)n1	.	.	.	.	89	.
COC(=O)C1(CC2CC(c3ccccc3)=NO2)CCN(C(=O)OC(C)(C)C)CC1 (centres undefined)	/	/	.	/	/	/
O=C(CCc1nc(-c2ccccc2F)no1)NC1CCN(Cc2ccccc2)CC1	.	.	.	.	.	.
CC(=O)c1ccc(NC(=O)CSCC(=O)Nc2ccc3ccccc3c2)cc1	.	55	.	.	.	.
COc1ccc(OC)c(NC(=O)C(=O)N/N=C/c2ccccc2[N+](=O)[O-])c1	.	.	.	.	.	2.2
Cc1ccc(C2C3=C(CC(C)(C)CC3=O)Nc3[nH]c(=S)[nH]c(=O)c32)cc1 (centres undefined)	.	70	.	.	.	.
Cc1ccc(C)c(-c2cc(C(=O)NCc3cccs3)c3ccccc3n2)c1	.	52	.	.	.	.
O=C(Nc1nnc(-c2ccc3c(c2)CCCC3)o1)c1ccccc1	.	.	-5.6	/	.	.
O=S1(=O)CCN(Cc2ccc(Cl)cc2)CC1	.	.	.	.	.	.
O=C(CSCC(=O)NC1CC1)Nc1ccc2ccccc2c1	/	/	.	.	/	/
COc1ccc(C)cc1NC(=O)CN1C(=O)c2cccc3cccc1c23	.	.	.	.	.	.
O=C(CCN1C(=O)COc2ccccc21)NCc1ccco1	.	.	.	.	93.7	.
Cc1c(C(=O)Nc2cnccn2)oc2ccccc12	.	.	.	.	.	.
CC1CCN(c2nc3c(c(=O)[nH]c(=O)n3C)n2Cc2ccccc2Cl)CC1	/	/	-4.5	/	/	/
Oc1ccc(Nc2nc3ccccc3nc2Nc2ccc(O)cc2)cc1	.	98.6	.	-4.39	98.8	.
c1ccc(Cn2nnnc2CN2CCOCC2)cc1	.	.	.	.	.	.
COC(=O)c1cc(CSc2nnc(-c3ccccc3)c(-c3ccccc3)n2)oc1C	.	52.8	.	.	.	.
SMILES	CYP2C19 activ	CYP2C9 inh	Cav32 inh	PTK2B oligo ant	CYP2C19 inh	CYP2C9 activ
CCN1CCCC1CN(Cc1cc2cc(OC)ccc2[nH]c1=O)C(=O)NCc1ccccc1 (centres undefined)	.	.	.	.	.	.
COc1cccc(C2C(C#N)=C(N)OC3=C2C(=O)CC(c2ccco2)C3)c1OCc1ccc(F)cc1 (centres undefined)	.	89	.	.	80	.
CC(C)c1c(C#N)c(N)nc(SCC(=O)c2cc3ccccc3oc2=O)c1C#N	.	92	.	.	.	.
O=C(c1cc(-c2cccs2)on1)N1CCN(c2ccccc2)CC1	.	71.7	/	.	63.2	.
O=C(NCCN1CCOCC1)N1c2ccccc2Sc2ccccc21	.	.	.	.	.	.
CCOc1ccc(N(CC(=O)NC2CCCCC2)C(=O)CSc2nnc(COc3ccccc3)o2)cc1	/	/	-4.3	.	/	/
CNc1nc(NC)nc(-n2c(C(F)(F)F)nc3ccccc32)n1	.	64	.	.	.	.
CC(=O)C(Sc1ccc2nnc(-c3ccc(F)cc3)n2n1)C(C)=O	.	70	.	/	.	.
CS(=O)(=O)N(CC(=O)N/N=C/c1cccc2c1OCCO2)c1ccccc1Br	.	.	.	.	.	.
COc1ccc(S(=O)(=O)N2CCC(C(=O)N3CCc4ccccc4C3)CC2)cc1C	.	.	-5	.	.	.
O=C(COc1ccc(Br)cc1CO)Nc1ccc(F)cc1	.	88	.	.	99	.
Cn1c(SCC(=O)NCc2ccco2)nc2ccccc2c1=O	.	.	.	.	.	.
CCn1c(COc2ccccc2C)nnc1SCC(=O)Nc1ccc2c(c1)OCCO2	.	.	.	.	.	.
Cc1c(C(=O)Nc2ccccc2)oc2c1C(=O)CC(C)(C)C2	.	.	.	.	.	.
CCOC(=O)C[C@H]1c2ccc(C(F)(F)F)cc2S(=O)(=O)N1C(C)C	/	/	.	/	/	/
CCOc1cccc(C2C(C(=O)c3ccco3)=C(O)C(=O)N2Cc2ccncc2)c1 (centres undefined)	.	.	.	.	.	.
COc1ccc(OC)c(CNC(=O)CCN2C(=O)COc3ccccc32)c1	.	.	.	.	69.9	.
COc1ccc(CNC(=O)COc2ccc([N+](=O)[O-])cc2)cc1	.	.	.	.	.	.
NS(=O)(=O)c1ccc(Nc2nc(-c3ccc(O)cc3)cs2)cc1	.	86	.	.	.	.
COc1cccc(CSc2nnc(C(F)(F)F)n2Cc2ccc(F)cc2)c1	.	61.0	.	.	.	.
O=C(c1ccc(Oc2ccccc2)cc1)c1nc2c(n1O)CCCC2	.	67.3	.	.	.	.
COc1ccc(-c2nnc(SC(C)C(=O)Nc3cccc(Cl)c3)o2)cc1 (centres undefined)	.	60.8	.	.	.	.
CCCc1cc(=O)n2[nH]c(C)cc2n1	.	.	.	.	.	.
C=CCNc1sc(C(=O)c2ccc(Br)s2)c(N)c1C#N	.	63.1	.	.	.	.
Cc1cc(=O)[nH]c2c1c(C)nn2C1CCOC(C)(C)C1 (centres undefined)	.	.	.	.	.	.
SMILES	CYP2C19 activ	CYP2C9 inh	Cav32 inh	PTK2B oligo ant	CYP2C19 inh	CYP2C9 activ
COc1ccc(S(=O)(=O)NC(CC(=O)NCCc2ccc(OC)c(OC)c2)c2ccco2)cc1 (centres undefined)	.	.	/	.	.	.
CCOC(=O)Cc1csc(NC(=O)C2CCCN(S(=O)(=O)c3cnc[nH]3)C2)n1 (centres undefined)	.	.	.	/	.	.
Cc1ccccc1CN1CCN(Cc2ccccc2C(F)(F)F)CC1	.	.	.	.	91	.
Cc1ccc(S(=O)(=O)n2cc(-c3ccccc3)c(N)n2)cc1	.	90	.	.	52	.
COc1ccc(C(C)=O)cc1COC(=O)c1cccc(N(C)C)c1	.	79	.	.	72	.
CCC(C)C(NC(=O)C(C)NC(=O)CNC(=O)CNC(=O)OCc1ccccc1)C(=O)OC (centres undefined)	/	/	.	.	/	/
